PubChem BioAssay (EPA / NIEHS)
Inconclusive results are not listed. The source made the active and inactive calls. How the source made its calls: active means hit-call score of the fitted dose curve at least 0.9, where 1 is the maximum; inconclusive means response in the unintended direction; inactive means score below 0.9.

Each compound was assayed against Retinoic acid receptor alpha (Homo sapiens) (UniProt P10276) (assay: NVS_NR_hRAR_Antagonist: NovaScreen (NVS) Nuclear Receptor Binding Assay for human Retinoic Acid Alpha Receptor Antagonism (RAR) (AID 2283358)).
Experimental: NVS_NR_hRAR_Antagonist is a biochemical, single-readout assay that uses extracted gene-proteins in a cell-free assay. Measurements were taken 2 hours after chemical dosing in a 384-well plate.NVS_NR_hRAR_Antagonist is one of one assay component(s) measured or calculated from the NVS_NR_hRAR_Antagonist assay. It is designed to make measurements of fluorescent resonance energy transfer, a form of binding reporter, as detected with fluorescent resonance energy transfer signals by Time-Resolved Fluorescence Resonance Energy Transfer (TR-FRET) technology.Data from the assay component NVS_NR_hRAR_Antagonist was analyzed into 1 assay endpoint. This assay endpoint, NVS_NR_hRAR_Antagonist, was analyzed in the positive analysis fitting direction relative to DMSO as the negative control and baseline of activity. Using a type of binding reporter, loss-of-signal activity can be used to understand changes in the binding as they relate to the gene RARA. Furthermore, this assay endpoint can be referred to as a primary readout, because the performed assay has only produced 1 assay endpoint. To generalize the intended target to other relatable targets, this assay endpoint is annotated to the nuclear receptor intended target family, where the subfamily is non-steroidal.
Binding assays used specific radioligands (tritiated, iodinated) with non-radioactive competitive displacement ligands in agonist or antagonist protocols (as indicated) and various reference compounds and inhibitors to titrate specific binding to receptors and transporters. Most enzyme assays (CYPs, kinases, phosphatases, proteases, HDACs) used recombinant protein and specific substrates (fluorescence mostly, some colorimetric and radioactive) and inhibitors, followed by a biochemical separation of substrate and product. All assays for the biochemical HTS were initially run in duplicate at a single concentration (10 uM for CYP450 assays and 25 uM for all others). […] Each assay was run with positive and negative controls, and concurrent controls on every plate. The follow-up (secondary) screen tested active chemical-pairs in concentration series, as well as a few additional assays not tested in the primary screen, some selected negative inactives, and several cases re-run in the concentration series for confirmatory purposes.

Retinoic acid receptor alpha (Homo sapiens), sequence (P10276 whole entry, looked up): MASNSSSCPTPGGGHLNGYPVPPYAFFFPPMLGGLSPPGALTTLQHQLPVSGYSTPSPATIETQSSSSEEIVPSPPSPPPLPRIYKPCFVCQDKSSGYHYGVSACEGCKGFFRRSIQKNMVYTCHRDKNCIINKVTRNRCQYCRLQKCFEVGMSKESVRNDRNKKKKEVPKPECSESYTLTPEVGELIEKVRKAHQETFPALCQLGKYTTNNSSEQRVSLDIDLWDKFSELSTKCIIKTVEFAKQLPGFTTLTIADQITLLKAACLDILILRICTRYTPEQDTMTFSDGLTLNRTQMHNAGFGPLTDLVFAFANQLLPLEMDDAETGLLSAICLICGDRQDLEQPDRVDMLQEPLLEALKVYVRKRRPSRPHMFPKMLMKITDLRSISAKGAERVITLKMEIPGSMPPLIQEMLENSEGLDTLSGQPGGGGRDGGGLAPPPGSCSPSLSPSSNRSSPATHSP

Question: Which outcome does the source give for CCCCC(C#N)(Cn1cncn1)c1ccc(Cl)cc1 (configuration not stated) here?
Answer: inactive

Question: How did the outcome turn out when CN=C=S was run?
Answer: inactive

Question: O=c1n(Cl)c(=O)n(Cl)c(=O)n1Cl was tested. Which outcome did it give?
Answer: inactive

Question: Which outcome does the source give for COCc1cnc(C2=NC(C)(C(C)C)C(=O)N2)c(C(=O)O)c1 (configuration not stated) here?
Answer: inactive

Question: How did the outcome turn out when CCOC(=O)C(C)OC(=O)c1cc(Oc2ccc(C(F)(F)F)cc2Cl)ccc1[N+](=O)[O-] (configuration not stated) was run?
Answer: inactive

Question: Cc1ccc(N=CN(C)C=Nc2ccc(C)cc2C)c(C)c1 was tested. Which outcome did it give?
Answer: inactive

Question: Which outcome does the source give for O=C1C2CC=CCC2C(=O)N1SC(Cl)(Cl)Cl (configuration not stated) here?
Answer: inactive

Question: Which outcome does the source give for CC1(C)C(C=C(Cl)Cl)C1C(=O)OC(C#N)c1cccc(Oc2ccccc2)c1 (configuration not stated) here?
Answer: inactive

Question: How did the outcome turn out when CCN(CC)c1nc(C)cc(OP(=S)(OC)OC)n1 was run?
Answer: inactive

Question: For Cc1c(COC(=O)[C@@H]2[C@H](/C=C(\Cl)C(F)(F)F)C2(C)C)cccc1-c1ccccc1, which outcome is on record?
Answer: inactive

Question: For CCOP(=O)(OCC)Oc1nc(Cl)c(Cl)cc1Cl, which outcome is on record?
Answer: inactive

Question: For CS(=O)(=O)c1cc(C(F)(F)F)ccc1C(=O)c1cnoc1C1CC1, which outcome is on record?
Answer: inactive

Question: With OC(c1ccc(Cl)cc1)(c1ccc(Cl)cc1)C(Cl)(Cl)Cl as the compound, how does the outcome read?
Answer: inactive

Question: Which outcome does the source give for CC(C)Oc1cccc(NC(=O)c2ccccc2C(F)(F)F)c1 here?
Answer: inactive

Question: With CNC(=O)Oc1cccc2ccccc12 as the compound, how does the outcome read?
Answer: inactive

Question: With CCOc1cc(C(C)(C)C)ccc1C1COC(c2c(F)cccc2F)=N1 (configuration not stated) as the compound, how does the outcome read?
Answer: inactive

Question: For CCCC(=NOCC)C1=C(O)CC(CC(C)SCC)CC1=O (configuration not stated), which outcome is on record?
Answer: inactive
